M1 ag parental: nonselective activator or artifact in parental CHO-K1 cells; 360,000 tested, 0.48% active; Fluo-8 calcium fluorescence; scaled to maximal ATP response, vehicle zero; activation, % at 3 µM; AID 602248; in the data active means activation above about 15%;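 further: untransfected CHO-K1 host cells lacking M1 receptor as counterscreen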
CHO-K1 Ca PAM: counter-screen for M1 PAMs: effect in parental CHO-K1 cells; ATP EC20, Fluo-8 calcium fluorescence; 0% at ATP EC20, 100% at ATP max; 360,000 tested, 0.02% active; activation, % at 3 µM;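 active means activation above the run cutoff, the mean activation of all test compounds plus 3 SD, cut at about 40% in these data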;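 further: peak over basal fluorescence ratio in a 140 s read after ATP addition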
CHRM1 PAM: potentiates human M1 receptor response to acetylcholine; activation, % at 3 µM; P11229; CHO-K1 hM1, Fluo-8 calcium fluorescence, ACh EC20; 0% = ACh EC20, 100% = maximal ACh; 360,000 tested, 0.088% active; in the data active means activation above about 19%, passing the limit was not always enough
Target sequence (P11229 whole entry, looked up): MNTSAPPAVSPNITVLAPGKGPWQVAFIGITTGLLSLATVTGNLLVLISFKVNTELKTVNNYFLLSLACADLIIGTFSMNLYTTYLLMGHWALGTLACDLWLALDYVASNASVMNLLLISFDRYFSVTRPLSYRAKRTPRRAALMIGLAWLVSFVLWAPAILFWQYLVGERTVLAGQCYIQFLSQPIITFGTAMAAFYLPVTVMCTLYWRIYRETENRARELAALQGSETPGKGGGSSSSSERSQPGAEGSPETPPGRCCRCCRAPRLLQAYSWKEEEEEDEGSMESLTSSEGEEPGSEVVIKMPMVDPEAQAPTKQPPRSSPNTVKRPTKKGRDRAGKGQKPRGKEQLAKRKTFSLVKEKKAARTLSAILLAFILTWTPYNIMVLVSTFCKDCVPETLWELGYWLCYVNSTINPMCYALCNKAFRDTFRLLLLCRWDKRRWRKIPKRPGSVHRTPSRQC
M1 antag: antagonists of human M1 muscarinic receptor; inhibition, % at 3 µM; P11229; CHO-K1 hM1, Fluo-8 calcium fluorescence, ACh EC80 antagonist; 360,000 tested, 1.3% active; AID 588852;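 active means percent inhibition above its own plate's cutoff, namely the mean of that plate's compound wells plus 3 SD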;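 further: peak over basal fluorescence ratio during 140 s after agonist addition; 0% = ACh EC80 plus DMSO and 100% = DMSO alone without agonist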
CHRM1 agonist: activates human CHRM1 receptor. activation, % at 3 µM. CHO-K1 hM1, Fluo-8 calcium fluorescence, agonist mode; 0% DMSO, 100% acetylcholine EC100. 360,000 tested, 0.33% active;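 active means activation above the run's mean compound activation plus 3 SD, cut at about 16% in these data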;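 further: peak over basal fluorescence ratio within a 140 s kinetic read after compound addition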
CHO-K1 Ca antag: nonselective inhibitor or artifact in parental CHO-K1 cells | ATP-induced calcium, Fluo-8 fluorescence | inhibition, % at 3 µM | 360,000 tested, 0.6% active | AID 602250;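 active means inhibition above a per-plate cutoff, the plate's mean sample inhibition plus 3 SD, cut at about 24% in these data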;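 further: 0% = DMSO plus EC80 ATP and 100% = DMSO alone without ATP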
Numbers without * were called inactive. An excerpt weighted towards active compounds, which were near 2.4% of everything screened.

SMILES | M1 ag parental | CHO-K1 Ca PAM | CHRM1 PAM | M1 antag | CHRM1 agonist | CHO-K1 Ca antag
CC(=O)c1c(C)oc2ccc(N(C(C)=O)S(=O)(=O)c3cccc4cccnc34)cc12 | 12 | -9 | -25 | 60* | 2 | 0
CCOc1ccccc1Nc1nnc(SCC(=O)NC2CC2)s1 | 0 | 22 | 5 | -1 | -2 | -8
Cc1ccn2c(-c3n[nH]c(=S)n3C)c(C)nc2c1 | 0 | 18 | 10 | -12 | -4 | -9
CCN(CC)S(=O)(=O)c1cc(NC(=O)NCCCl)ccc1C | 0 | 7 | 3 | 2 | -3 | -8
CCSc1nnc(NC(=O)CC)s1 | 0 | 18 | 4 | -3 | 16* | -5
O=C(Nc1c(F)cc(F)cc1Br)c1cc(-c2ccccc2)on1 | 0 | 3 | -2 | 4 | -4 | 0
CC1CCN(CCCCOc2ccc(C(=O)c3ccccc3)cc2)CC1 | 1 | 11 | -24 | 55* | -3 | -5
O=C(Nc1nc(-c2ccccc2)cs1)c1ccc2c(=O)n3c(nc2c1)CCCCC3 | 8 | 8 | -27 | 33* | -1 | 5
COc1ccc(NC(=O)C2(C)CCN2C(=O)CC2CCCC2)cc1OC (centres undefined) | 1 | 27 | 3 | -7 | -2 | -24
CCCC(=O)NC(=S)Nc1ccc(S(=O)(=O)Nc2ccc(OCC)cc2)cc1 | 27* | 34 | 8 | 14 | 28* | 6
Cc1cccc(C)c1OCC(=O)Nc1nnc(C2CCCO2)s1 (centres undefined) | 0 | -10 | 9 | -10 | -6 | 12
COc1ccc2cc(C3(C)NC(=O)N(CC(=O)N4CCCCC4)C3=O)ccc2c1 (centres undefined) | 1 | 8 | 13 | -18 | 3 | -6
Cc1ccc(CC(=O)Nc2ccccc2-c2ccccc2)cc1C | -1 | -14 | -7 | 10 | -8 | 25*
CCc1nc2ccc(C(=O)NCCCn3ccnc3)cn2c1N(CC)C(=O)NCCc1ccccc1 | 0 | 6 | 5 | -11 | -4 | -2
CC(C)N1CCC1(C)C(=O)Nc1nccc2cccnc12 (centres undefined) | 0 | 12 | 6 | -10 | -4 | -4
Cc1nnc2ccc(-c3cccc(NS(=O)(=O)c4ccccc4[N+](=O)[O-])c3)nn12 | 1 | 12 | -24 | 32* | -7 | -16
C[C@H](CO)N1C[C@H](C)[C@@H](CN(C)S(=O)(=O)c2cccs2)Oc2ccc(NC(=O)Nc3ccc4c(c3)OCO4)cc2C1=O | 0 | -7 | -23 | 41* | -11 | -7
O=C1N/C(=C/c2ccc(N3CCCC3)cc2)C(=O)N1c1ccccc1 | 2 | 19 | 7 | -13 | -1 | -7
COc1ccc(NC(=O)CSc2nnnn2C2CCCC2)cc1S(=O)(=O)N1CCOCC1 | 1 | -1 | -3 | 7 | -2 | 6
CCCCCC(=O)N1C[C@H](n2cc(C3CC3)nn2)[C@@H](O)C[C@@H]1c1ccccc1 | 2 | 27 | 9 | -15 | -2 | -15
CCCCN(C(=O)c1ccc(Cl)cc1)C1CC2CCC(C1)N2C (centres undefined) | 1 | -10 | -19 | 28* | -10 | 12
c1ccc(Cn2c(-c3ccccc3)c[n+]3c2SCCC3)cc1 | 1 | 20 | -25 | 98* | -9 | -10
COCCNC(=O)C1CCC(Cn2c(=S)[nH]c3ccccc3c2=O)CC1 (centres undefined) | 0 | -2 | 2 | 1 | 1 | 30*
CC(=O)Oc1cc2c(cc1Cl)C1(CC(c3ccccc3Cl)O2)CC(C)(C)NC(=S)N1 (centres undefined) | 0 | 11 | -12 | 47* | -3 | -5
CC1CC(C)CN(S(=O)(=O)c2ccc(NC(=O)[C@@H]3CCCN3C(=O)c3cccs3)cc2)C1 (some centres undefined) | 0 | 14 | -22 | 30* | -7 | -10
SMILES | M1 ag parental | CHO-K1 Ca PAM | CHRM1 PAM | M1 antag | CHRM1 agonist | CHO-K1 Ca antag
CCN(CC)S(=O)(=O)c1cccc(NC2=NCCCCC2)c1 | 1 | 4 | -5 | 27* | -7 | -2
Cc1sc2ncnc(N3CCC(C(=O)NNC(=O)COc4ccc(Cl)cc4)CC3)c2c1C | 5 | -18 | -9 | 11 | 2 | 11
CN1CCN(C2=C(Cl)C(=O)N(Cc3ccccc3)C2=O)CC1 | 3 | -3 | -26 | 27* | -6 | -3
CC(=O)OCC(=O)Nc1c(C)cc(C)cc1C | 0 | 18 | 7 | 4 | -4 | -6
Cc1ccc(C(=O)NC(=S)Nc2ccc(CN3CCOCC3)cc2)cc1 | 5 | -4 | 0 | 2 | -4 | 2
Cn1c2c(c(=O)n(C)c1=O)C(C(F)(F)F)(C(F)(F)F)N=C(c1ccc(Cl)cc1)N2 | 11 | 8 | -9 | 24* | 5 | 19
CCC(C)(C(=O)NC1CCCC1)N(Cc1cccs1)C(=O)c1ccc2c(c1)OCO2 (centres undefined) | 16* | 19 | 0 | 7 | -5 | 3
CCOC(=O)N1CCN(C(=O)c2[nH]c(C(F)(F)F)nc2-c2ccccc2)CC1 | 0 | 9 | 8 | -24 | 9 | -15
CCc1ccccc1NC(=O)NC1CC2CCC(C1)N2Cc1cccs1 (centres undefined) | 0 | 7 | -32 | 45* | -13 | -19
COc1ccc(C(=O)NCCc2nnc(SCC(=O)Nc3ccccc3)n2C)cc1 | 0 | -8 | 8 | -31 | 10 | 25*
O=C(COC(=O)C1(c2ccccc2)CC1)NNC(=O)c1ccccc1F | 6 | -20 | 5 | -11 | -1 | 16
CCCCn1c2ccc(F)cc2c2nnc(SCCN3CCOCC3)nc21 | 2 | 7 | 1 | -2 | -8 | 4
O=C(Nc1cccc(/C=C/c2ccccn2)c1)c1ccc(-n2cncn2)cc1 | 6 | 1 | -15 | 31* | 3 | 0
CC1CCc2c(sc(NC(=O)c3cccn3C)c2C(N)=O)C1 (centres undefined) | 0 | 4 | 3 | -12 | -3 | -14
CCNC(=O)COC(=O)c1cc(-c2ccc(OC)cc2)nc2ccccc12 | 0 | -16 | -9 | 14* | -3 | 24
COc1ccc(C2NC(=O)C(C#N)=C(S)N2c2ccc(C)cc2)cc1OC (centres undefined) | 1 | 14 | 7 | -4 | -1 | -12
COc1ccc(-c2csc(N(CCCN(C)C)C(=O)c3cccs3)n2)cc1 | 8 | 19 | -7 | 30* | 5 | 3
CC1CCCN1CC#CC(O)(c1ccccc1)c1ccccc1 (centres undefined) | 0 | 6 | -28 | 100* | -9 | -6
CCOC(=O)C1(CCCc2ccccc2)CCN(C(=O)CCC2=NNC(=O)CC2)CC1 | 25* | 3 | -5 | 6 | -6 | 17
O=C(O)c1ccccc1C(=O)c1ccc(N2CCCC2)c([N+](=O)[O-])c1 | -1 | -10 | 2 | -1 | -7 | 5
